Data: PubChem BioAssay AID819 (Columbia University Molecular Screening Center, 2007)
Among all 94,000 compounds or so, about 280 (0.3%) were called active.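 Rule for the calls: active = activation above 40%, about the mean plus 3 SD, also judged a hit on visual image review; inconclusive = activation above 40% but not a hit on visual review; inactive = activation not above 40% and no visual hit.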 The entries come from a sample that favours actives as a whole.

Test: enhancers of NFkB p65 translocation in HUVEC – imaging, IL-1B stimulus, high-content imaging, primary screen (AID 819);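 note: percent activation is computed from the nuclear over cytoplasmic p65 intensity ratio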
Details: HUVEC IL-1B NFkB p65 nuclear translocation imaging; at 2 µM; hits give high values

activation, inactive:
O=c1c2ccccc2nc2n1C(CSc1ccc(Cl)cc1)CN2 (stereo unspecified) -5.53%, Cc1nnc(SCC(=O)N/N=C/c2cn(-c3ccccc3)nc2-c2ccc(F)cc2)n1-c1ccccc1 -16.3%, CC1=C(C(N)=O)C(c2sccc2C)n2nnnc2N1 (stereo unspecified) -11.1%, O=C(CCn1c(SCC(=O)c2ccccc2)nc2ccccc2c1=O)NCc1ccc(F)cc1 2.29%, O=C(c1ccccn1)c1ncc(C(F)(F)F)cc1Cl -0.58%, NC(=NC(=O)c1ccccc1)N1CCOCC1 3.72%, O=C(O)c1ccccc1-c1ccccc1C(=O)Nc1cccc2ccccc12 8.14%, O=C(Cc1ccc(S(=O)(=O)N2CCOCC2)s1)NCCC(c1ccccc1)c1ccccc1 7.66%, CCOC(=O)c1c(NC(=O)CSc2nnc(C)c(=O)[nH]2)sc2c1CCC2 -7.67%, CC(C)c1ccc(N2CCN(C(=O)c3ccccc3NC(=O)/C=C(\C(=O)O)c3ccccc3)CC2)cc1 24.1%, CCOC(=O)NNC(=O)c1ccc(Cl)cc1 -2.19%, O=C(CSc1nnnn1-c1ccccc1)NCc1ccco1 -8.15%, CCN(CC)CCNc1ccc(Cl)cc1[N+](=O)[O-] 11.6%, CCOC1CS(=O)(=O)CC1OCC (stereo unspecified) 12.8%, Cc1nc2c(-c3ccc(F)cc3)c(C)nn2c(C)c1CCC(=O)NCc1ccco1 -8.14%, Cc1cc([N+](=O)[O-])c(NC2CCCCC2)c([N+](=O)[O-])c1 3.11%, COc1ccc(C2C=C(c3ccc(Br)cc3)Nc3nc(NS(C)(=O)=O)nn32)cc1 (stereo unspecified) 5.63%, COc1ccc(C2CC(c3cccs3)=Nc3ccccc3S2)cc1OC (stereo unspecified) 3.96%, CC(C)CNC(=S)NNC(=O)c1ccccc1OC(F)F -19%, COCC(C)NC(=O)c1ccc(-n2nc(C(F)(F)F)cc2-c2cccs2)cc1 (stereo unspecified) 15.7%, CCN(CC)S(=O)(=O)c1ccc(N2CCOCC2)c(C(=O)O)c1 11.9%, O=c1c2c(nc3nc[nH]n13)CCC2 17.9%, CC(=O)c1ccc(Oc2cc(C)nc(-n3nc(C)cc3C)n2)cc1 -11.2%

activation, active:
Cc1cc(C)n(-c2cc(Oc3ccccc3)ncn2)n1 43.8%, CCN1CCN(Cc2c(O)ccc3c(=O)c(-c4ccc(OC)c(OC)c4)c(C(F)(F)F)oc23)CC1 65.5%, CC(C)(C)Cc1nnc(NC(=O)c2cc(-c3ccccc3)nc3ccccc23)s1 41.2%
